Here are results for 51 compounds from PubChem BioAssay (EPA / NIEHS).

Records with an inconclusive call do not appear. Where a structure was tested more than once in an assay, its records may differ in their call. Calls of active or inactive are those of the source. Rule for the calls, unless noted: active = hit-call score of the fitted dose curve at least 0.9, where 1 is the maximum; inactive = score below 0.9.

The target in assay [1] is human Retinoid X Receptor beta (RXRb), RXRB (gene 6257) (UniProt P28702). The assay can be described thus: ATG_RXRb_TRANS: Attagene TRANS-FACTORIAL HepG2 Assay for human Retinoid X Receptor beta (RXRb) (AID 2283013; active = hit-call score of the fitted dose curve at least 0.9, where 1 is the maximum). Put shortly:
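HepG2 cells transiently transfected with multiplexed reporter units driven by GAL4-UAS and exogenous chimeric NR-Gal4 proteins; treated 24 h. Reporter mRNA measured by RT-PCR, 6-FAM labelling and capillary electrophoresis; gain-of-signal fitted versus DMSO baseline.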

Assay [2] deals with human Thyroid Receptor alpha (THRa1), THRA (gene 7067) (UniProt P10827). The assay can be described thus: ATG_THRa1_TRANS: Attagene TRANS-FACTORIAL HepG2 Assay for human Thyroid Receptor alpha (THRa1) (AID 2283014; active = hit-call score of the fitted dose curve at least 0.9, where 1 is the maximum). Summed up:
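Measured here is mRNA from a GAL4-UAS reporter in transfected HepG2 cells carrying a Gal4-fused receptor, 24 h post-dose. DMSO served as negative control and baseline.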

Read-out in assay [3]: E-selectin (Homo sapiens) (UniProt P16581)
The assay can be described thus: BSK_3C_Eselectin: BioMAP Diversity Plus: 3C Assay for Eselectin Biomarker Activity (AID 2283015).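 For outcome: cell surface E-selectin protein quantified by ELISA 24 h after dosing.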 The conditions noted are these: primary human endothelial cells (HUVEC); actives raise or lower the signal. Summed up:
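Endpoint derived by bidirectional fitting against DMSO vehicle; signal is ELISA-detected E-selectin from primary HUVEC at 24 h post-dosing, with parallel SRB staining (0.1% SRB, 560 nm) flagging cytotoxicity.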

Read-out in assay [4]: Interleukin-1 alpha (IL1a), IL1A (gene 3552)
As to the kind of experiment: BSK_BE3C_IL1a: BioMAP Diversity Plus: BE3C Assay for Interleukin-1 alpha (IL1a) Biomarker Activity (AID 2283016). The conditions noted are these: primary human bronchial epithelial cells; actives raise or lower the signal. Summed up: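 Human primary bronchial epithelial cells (BE3C system) were dosed with compound and IL-1a measured by ELISA 24 h later. Activity was fitted bidirectionally against DMSO baseline; cytotoxicity was tracked in parallel cultures by SRB total-protein staining.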

Read-out in assay [5]: Monocyte Chemoattractant Protein-1 (MCP1), CCL2 (gene 6347)
As to the kind of experiment: BSK_3C_MCP1: BioMAP Diversity Plus: 3C Assay for Monocyte Chemoattractant Protein-1 (MCP1) Biomarker Activity (AID 2283017). The conditions noted are these: primary human endothelial cells (HUVEC); actives raise or lower the signal. Summed up: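 Using human vascular primary endothelium, researchers measured MCP-1 by ELISA 24 h after treatment, with DMSO serving as negative control for bidirectional fitting.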

Read-out in assay [6]: Monocyte Chemoattractant Protein-1 (MCP1), CCL2 (gene 6347)
As to the kind of experiment: BSK_4H_MCP1: BioMAP Diversity Plus: 4H Assay for Monocyte Chemoattractant Protein-1 (MCP1) Biomarker Activity (AID 2283018). The following applies: primary human endothelial cells (HUVEC); actives raise or lower the signal. Put shortly: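 Human umbilical vein endothelial cells (4H system) dosed with chemical; MCP-1 measured by ELISA 24 h after dosing. Bidirectional curve fitting against DMSO negative control as baseline; parallel SRB total-protein staining tracks overt cytotoxicity.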

Read-out in assay [7]: Human Leukocyte Antigen - DR isotype (HLADR), HLA-DRA (gene 3122)
The assay can be described thus: BSK_3C_HLADR: BioMAP Diversity Plus: 3C Assay for Human Leukocyte Antigen - DR isotype (HLADR) Biomarker Activity (AID 2283019).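 For outcome: ELISA of cell-surface HLA-DR on HUVEC 24 h after dosing.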 The conditions noted are these: primary human endothelial cells (HUVEC); actives raise or lower the signal. Summed up: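 Compound added to primary HUVEC cultures, 24 h incubation, then HLA-DR determined by ELISA; endpoint derived by bidirectional fitting relative to DMSO negative control.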

Read-out in assay [8]: Interleukin-8 (IL8), CXCL8 (gene 3576)
The assay can be described thus: BSK_3C_IL8: BioMAP Diversity Plus: 3C Assay for Interleukin-8 (IL8) Biomarker Activity (AID 2283020). The following applies: primary human endothelial cells (HUVEC); actives raise or lower the signal. Summed up:
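Primary human umbilical vein endothelial cells (3C system) were exposed to test chemical for 24 h, then IL-8 was quantified by ELISA. Responses were fitted bidirectionally against DMSO vehicle as baseline.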

Read-out in assay [9]: Monokine induced gamma interferon (MIG), CXCL9 (gene 4283)
As to the kind of experiment: BSK_3C_MIG: BioMAP Diversity Plus: 3C Assay for Monokine induced gamma interferon (MIG) Biomarker Activity (AID 2283021). The conditions noted are these: primary human endothelial cells (HUVEC); actives raise or lower the signal. Put shortly:
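Primary human umbilical vein endothelial cells in the 3C system were exposed to chemical for 24 h, after which MIG was quantified by ELISA. Activity was fitted bidirectionally against DMSO as negative control and baseline.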

Sequence of E-selectin (Homo sapiens) (P16581 whole entry, looked up): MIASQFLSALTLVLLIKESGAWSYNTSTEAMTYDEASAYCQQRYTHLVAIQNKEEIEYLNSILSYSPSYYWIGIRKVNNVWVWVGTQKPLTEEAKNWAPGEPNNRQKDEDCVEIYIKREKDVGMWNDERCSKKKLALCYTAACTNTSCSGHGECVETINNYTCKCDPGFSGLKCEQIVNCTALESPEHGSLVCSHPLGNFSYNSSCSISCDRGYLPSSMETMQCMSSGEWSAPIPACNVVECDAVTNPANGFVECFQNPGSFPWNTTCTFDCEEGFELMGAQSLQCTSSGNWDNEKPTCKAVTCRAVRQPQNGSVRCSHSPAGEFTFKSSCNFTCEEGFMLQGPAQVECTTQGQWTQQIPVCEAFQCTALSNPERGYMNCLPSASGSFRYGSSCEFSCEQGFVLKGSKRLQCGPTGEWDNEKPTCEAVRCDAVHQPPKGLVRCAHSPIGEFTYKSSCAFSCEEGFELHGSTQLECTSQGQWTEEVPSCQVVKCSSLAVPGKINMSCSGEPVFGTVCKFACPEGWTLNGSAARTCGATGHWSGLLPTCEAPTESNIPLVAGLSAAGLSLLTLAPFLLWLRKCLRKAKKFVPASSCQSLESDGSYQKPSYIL
Sequence of human Thyroid Receptor alpha (THRa1), THRA (gene 7067) (P10827 whole entry, looked up, the tested form may be a part): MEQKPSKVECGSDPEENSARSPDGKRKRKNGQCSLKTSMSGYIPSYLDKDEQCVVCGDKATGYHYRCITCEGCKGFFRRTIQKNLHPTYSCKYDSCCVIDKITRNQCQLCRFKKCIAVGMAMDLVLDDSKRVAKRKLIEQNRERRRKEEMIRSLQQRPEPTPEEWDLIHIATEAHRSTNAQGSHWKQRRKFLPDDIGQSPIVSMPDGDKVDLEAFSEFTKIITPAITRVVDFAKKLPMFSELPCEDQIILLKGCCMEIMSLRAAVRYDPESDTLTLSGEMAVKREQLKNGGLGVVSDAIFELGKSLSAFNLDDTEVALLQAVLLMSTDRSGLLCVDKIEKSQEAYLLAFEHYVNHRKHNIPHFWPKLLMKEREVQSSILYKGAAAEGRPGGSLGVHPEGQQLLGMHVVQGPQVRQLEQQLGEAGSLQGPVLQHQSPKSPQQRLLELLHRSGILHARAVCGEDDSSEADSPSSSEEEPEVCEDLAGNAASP
Sequence of human Retinoid X Receptor beta (RXRb), RXRB (gene 6257) (P28702 whole entry, looked up, the tested form may be a part): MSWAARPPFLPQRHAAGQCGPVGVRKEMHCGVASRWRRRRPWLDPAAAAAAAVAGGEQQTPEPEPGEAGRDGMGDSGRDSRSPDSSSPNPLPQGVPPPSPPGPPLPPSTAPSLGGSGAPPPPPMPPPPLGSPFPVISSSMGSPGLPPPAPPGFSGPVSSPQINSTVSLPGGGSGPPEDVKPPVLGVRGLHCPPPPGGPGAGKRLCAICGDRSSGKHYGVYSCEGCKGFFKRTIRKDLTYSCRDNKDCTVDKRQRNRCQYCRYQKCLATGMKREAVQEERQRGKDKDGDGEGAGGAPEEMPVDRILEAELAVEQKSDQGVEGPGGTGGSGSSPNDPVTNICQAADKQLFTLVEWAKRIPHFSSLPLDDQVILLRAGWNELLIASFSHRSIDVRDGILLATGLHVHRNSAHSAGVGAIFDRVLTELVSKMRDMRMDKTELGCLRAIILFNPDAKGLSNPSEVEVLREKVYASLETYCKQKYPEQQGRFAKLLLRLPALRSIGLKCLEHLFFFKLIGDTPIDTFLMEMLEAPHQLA

Consider `C[Si](C)(C)O[Si](C)(C)C`, for which the result in assay [1] and in assay [2] was inactive.
On to `CN(C)C(=S)SC(=S)N(C)C`, for which the outcome in assay [1], in assay [2] and in assay [9] was inactive. Besides, the half-maximal activity concentration (AC50) (usually the midpoint of the concentration-response curve, whichever way the signal moves) in assay [3] is 19.9 µM (active); in [4], 30.9 µM (active); in assay [5], 31.4 µM (active); in [6], 29.5 µM (active); in [7], 31.2 µM (active); in [8] it was 3.95 µM (active).
With `O=C(O)COCC(=O)O`, the outcome in assay [1] and in assay [2] was inactive.
`C#CC(C)N(C)C(=O)Nc1ccc(Cl)cc1` (stereo unspecified): the call in assay [1] and in assay [2] was inactive.
As to `C=Cc1ccc(C)cc1`, the compound was called inactive in assay [1] and in [2].
As to `CCCCCCC(C)Nc1ccc(Nc2ccccc2)cc1` (stereo unspecified), the figures for the AC50 in [1] and in assay [2] were 30.2 µM (active) and 27.1 µM (active), respectively.
For the compound `CCCC(C)=O`, the result in assay [1] and in assay [2] was inactive.
Consider `C/C=C(\C)C(=O)OCCc1ccccc1`, for which the call in [1] and in [2] was inactive.
`CCCOCCO`: the call in assay [1] and in [2] was inactive.
On to `OCCOCCN1CCN(C2=Nc3ccccc3Sc3ccccc32)CC1`, for which, in [2], the outcome was inactive.
As for `C[C@H](CCC(=O)NCC(=O)O)[C@H]1CC[C@H]2[C@@H]3[C@H](O)C[C@@H]4C[C@H](O)CC[C@]4(C)[C@H]3C[C@H](O)[C@]12C`, the result in assay [1] was inactive. In addition, the AC50 in assay [2] is 68.7 µM (active).
Turning to `O=C1OC[C@H](Cc2cccc(O)c2)[C@H]1Cc1cccc(O)c1`, the outcome in [1], in assay [2], in [3], in assay [4], in [5] and in assay [6] was inactive. For the same compound, the result in assay [7], in assay [8] and in assay [9] was inactive.
For the compound `C=C(C)C(=O)OCCOCCOCCOC(=O)C(=C)C`, the outcome in assay [3], in assay [4], in [5], in assay [6], in [7] and in assay [8] was inactive. The outcome in [9] was inactive.
Take `CC=CC=CCOC(=O)C(C)C`: the outcome in assay [2] was inactive.
In the case of `OCC(O)c1ccccc1` (stereo unspecified), the outcome in assay [2] was inactive.
Consider `O=C(CC(=O)c1ccccc1)c1ccccc1`, for which the concentration at half-maximal activity (AC50) in assay [2] is 58.5 µM (active).
In the case of `CCCCC(CC)COC(C)=O` (stereo unspecified), in assay [2], the compound was called inactive.
On to `CC1(C)O[C@@H]2[C@@H](CO[C@@]3(COS(N)(=O)=O)OC(C)(C)O[C@@H]23)O1`, for which the compound was classed as inactive in assay [2].
In the case of `COc1ccc(COC(C)=O)cc1`, the call in [2] was inactive.
Same read-out and setting: then `C=CC(C)C#N` (stereo unspecified), with “inactive”.
Consider `CC(CN=Cc1ccccc1O)N=Cc1ccccc1O` (stereo unspecified), for which the compound was classed as inactive in assay [2], in [3], in assay [4], in [5], in assay [6] and in assay [7]. Further, the outcome in assay [8] and in [9] was inactive. Further, in assay [8], the concentration at half-maximal activity (AC50) was 0.16 µM (active).
`CCN(CC)C(=O)N(CC)CC`: the compound was classed as inactive in assay [2], in assay [3], in [4], in assay [5], in [6] and in assay [7]. In addition, the outcome in [8] and in [9] was inactive.
With `Oc1ccc2cc(SSc3ccc4cc(O)ccc4c3)ccc2c1`, the call in assay [2] was inactive.
As to `CCNCCO`, in assay [2], the outcome was inactive.
On the same count and under the same terms, then `CC(C)Nc1nc(N)nc(Cl)n1`, with “inactive”; and `O=C(c1ccccc1)C(O)c1ccccc1` (stereo unspecified), with “inactive”.
The same measure, in the same setting: to `Nc1ccn([C@H]2CS[C@@H](CO)O2)c(=O)n1` belongs “inactive”.
With `C=C(C)C(=O)OCC(CC)(COC(=O)C(=C)C)COC(=O)C(=C)C`, the AC50 in [3] is 26.3 µM (active); in assay [7], 19.7 µM (active). The result in assay [4], in assay [5], in assay [6], in assay [8] and in assay [9] was inactive.
For the compound `c1ccc(Oc2ccccc2)cc1`, the AC50 is 35.9 µM (active) in [3]; 30.3 µM (active) in [5]; 32.9 µM (active) in [6]; 32.8 µM (active) in assay [7]; 20 µM (active) in [8]. For the same compound, the outcome in [4] and in assay [9] was inactive.
Consider `C[C@@H]1CCN(C(=O)[C@H](CCCN=C(N)N)NS(=O)(=O)c2cccc3c2NC[C@H](C)C3)[C@@H](C(=O)O)C1`, for which the outcome in [3], in assay [4], in assay [5], in [6], in [7] and in assay [8] was inactive. Moreover, the result in assay [9] was inactive.
Turning to `CC/C=C\CC/C=C/CO`, the call in [2] was inactive.
Same read-out and setting: then `CCOC(=O)CC(C)O` (stereo unspecified), with “inactive”; and `CCC1CCCCC1`, with “inactive”.
Same read-out and setting: then `O=c1c(O)c(-c2ccc(O)cc2)oc2cc(O)cc(O)c12`, with “inactive”; and `CCOc1ccc(N=Nc2ccc(C=Cc3ccc(N=Nc4ccc(OCC)cc4)cc3S(=O)(=O)O)c(S(=O)(=O)O)c2)cc1`, with “inactive”; and `Cc1ccc(S(=O)(=O)Oc2ccc(N=Nc3ccc(-c4ccc(N=Nc5c(O)ccc6cc(S(=O)(=O)O)cc(S(=O)(=O)O)c56)c(C)c4)cc3C)cc2)cc1`, with “inactive”.
Same read-out and setting: to `CCCCCCCCN1CCCC1=O` belongs “inactive”; to `OCc1ccc(Cl)cc1Cl`, “inactive”; to `C=C(C#N)C(=O)OCC`, “inactive”.
Turning to `C=C(C)C(=O)OCCOCCOCCOCCOC(=O)C(=C)C`, the outcome in [3], in assay [4], in assay [5], in [6], in assay [7] and in assay [8] was inactive. Further, in assay [9], the result was inactive.
As for `NCC1CCCC(CN)C1` (stereo unspecified), the call in assay [2] was inactive.
Take `CCCCCCCCCCCCN1CCCCCC1=O`: the result in assay [2] was inactive.
Still for that read-out and setting: then `CC[N+](C)(CC)CC`, with “inactive”; and `Cc1occc(=O)c1OC(=O)C(C)C`, with “inactive”; and `CC/C=C\CCOC(=O)CC`, with “inactive”.
The same measure, in the same setting: then `Cc1ccc(OC(=O)c2ccccc2O)cc1`, with “inactive”; and `Cc1c(C2(c3cc(Br)c(O)c(Br)c3C)OS(=O)(=O)c3ccccc32)cc(Br)c(O)c1Br`, with “inactive”.
Same read-out and setting: then `CCCCSCCCC`, with “inactive”; and `COC(=O)c1ccc([N+](=O)[O-])cc1`, with “inactive”.
For `CCCC[P+](CCCC)(CCCC)CCCC`, the outcome in assay [2] was inactive.
As to `Cc1cc(=O)oc2cc(N(C)C)ccc12`, the outcome in assay [2] was inactive.
